This is a sample that favours compounds with a hit; in the whole collection about 1.9% have one here.
BRCA1 expr act: increases BRCA1 expression; MCF7-BRCA1-FFLuc reporter, luminescence, 48 h; response scale: scaled: vehicle 0%, 10 µM genistein 100%; Potency, µM (titrated, usually from 46.1 µM), inactives show at the highest dose activation, hits mostly activators; 380,000 tested, 1.1% active; further: potency means the concentration at half of the fitted maximal effect; nearly all actives have a fitted effect of over 80% in size
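First, MCF7-BRCA1-FFLuc cells (2000/well) attach for 2 h; next, compounds are pin-added and incubated 48 h at 37 °C; finally, luciferase reagent is added and luminescence read after 15 min.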
NPSR antag: blocks cAMP signaling of the human neuropeptide S receptor; Potency, µM (series often up to 38.3 µM), for inactives: top-dose activity change, negative = inhibition, usual class: inhibitors; 220,000 tested, 1% active; CHO-NPSR cells, cAMP TR-FRET, antagonist mode; Q6W5P4; AID 1461; further: potency means the concentration at half of the fitted maximal effect; on the % scale 0 is the no-effect control and ±100 the full control effect; nearly all actives have a fitted effect of over 50% in size
Giardia killer: kills Giardia lamblia; Giardia lamblia trophozoite viability; AID 540267; activity change, % at 7.66 µM, hits read low; 340,000 tested, 0.15% active; in the data active means activity change below about -80%; inconclusive means between about -30% and that limit;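 further: parasites exposed to compound for two days anaerobically before the ATP read; on the % scale 0 is the no-effect control and ±100 the full control effect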
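Luminescent ATP signal served as the viability read-out, measured 15-30 min after adding ATP detection reagent to trophozoites that had been incubated with compounds for 48 hrs at 37 deg C anaerobically at 100 cells/well.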
IL2 activator: IL-2 activation. AID 652025. activation, % (series mostly up to about 46 µM). 360,000 tested, 0.065% active. IL-2 activation reporter assay, cell-based qHTS; stimulated with anti-CD3/CD4/CD28 beads; in transgenic mouse T cells; in the data active means activation above about 50%; inconclusive means mostly about 30% to 49%; further: 0% is about no effect
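Readout is EGFP and DsRed signal by fluorescent plate cytometry after 18 h at 37 degrees C. Transgenic mouse T cells (750/well) received compound for 60 min before bead stimulation (anti-CD3, anti-CD4, anti-CD28); memory T cells served as non-tolerant control.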
RXFP1 antagonist: antagonists of human relaxin receptor RXFP1 | Q9HBX9 | HEK293-RXFP1, relaxin-stimulated cAMP HTRF, 30 min; stronger effect = lower value | activity change, negative = inhibition, % at 57.5 µM | 350,000 tested, 0.59% active | AID 1259400;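 active means activity change of -60% or lower, but not beyond a set lower limit; inconclusive means change between -60% and -40%, or beyond the set limit; inactive means change above -40%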; further: on the % scale 0 is the no-effect control and ±100 the full control effect
Target sequence (Q9HBX9 whole entry, looked up): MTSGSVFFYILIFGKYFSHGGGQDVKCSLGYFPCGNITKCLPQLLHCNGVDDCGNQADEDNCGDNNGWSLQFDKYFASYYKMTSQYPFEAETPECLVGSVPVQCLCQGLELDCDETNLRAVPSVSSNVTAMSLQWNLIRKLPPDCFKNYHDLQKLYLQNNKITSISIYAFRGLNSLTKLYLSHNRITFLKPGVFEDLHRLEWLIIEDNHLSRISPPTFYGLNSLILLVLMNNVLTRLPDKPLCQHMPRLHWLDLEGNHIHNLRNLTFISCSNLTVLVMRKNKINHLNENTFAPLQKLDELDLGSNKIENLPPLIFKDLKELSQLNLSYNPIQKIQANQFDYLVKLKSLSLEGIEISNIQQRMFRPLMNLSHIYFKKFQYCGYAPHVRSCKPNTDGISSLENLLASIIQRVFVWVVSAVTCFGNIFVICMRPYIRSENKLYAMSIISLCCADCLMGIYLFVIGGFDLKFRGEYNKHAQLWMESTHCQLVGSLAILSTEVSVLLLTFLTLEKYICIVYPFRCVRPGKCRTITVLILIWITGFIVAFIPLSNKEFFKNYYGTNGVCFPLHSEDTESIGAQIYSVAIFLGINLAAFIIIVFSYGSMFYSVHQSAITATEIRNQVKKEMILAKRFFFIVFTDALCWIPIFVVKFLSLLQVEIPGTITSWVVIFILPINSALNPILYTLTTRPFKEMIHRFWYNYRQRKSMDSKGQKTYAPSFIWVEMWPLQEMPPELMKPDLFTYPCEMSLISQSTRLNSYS
RXFP1 ag: activates the human relaxin receptor RXFP1 | Q9HBX9 | HEK293T-RXFP1 cAMP TR-FRET, 30 min; response scale: percent of porcine relaxin response, buffer zero | Potency, µM (doses to about 57.5 µM), inactives show at the highest dose activation, hits mostly activators | AID 2676 | 370,000 tested, 0.3% active; further: potency means the concentration at half of the fitted maximal effect; on the % scale 0 is the no-effect control and ±100 the full control effect; nearly all actives have a fitted effect of over 60% in size
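cAMP rise read by TR-FRET after 30 min, 37C compound exposure (up to 58 uM) in RXFP1-transfected HEK293 cells with Ro 20174 present. EC50 from Hill-equation fits, with 29 nM porcine relaxin as 100% and buffer as basal.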
* = called active by the depositor; ? = inconclusive; . = no result shown; ! = not active in a repeat; [ ] = another dose, or the depositor's remark. Unless noted, the call rests on the fitted dose curve; in most records, active means well fitted curve in the direction sought with a large enough effect; inconclusive means small, poorly fitted or top-dose-only effect, or another doubt; inactive means no such curve, though single readings can be large; an effect the other way counts as inactive or inconclusive.

SMILES	BRCA1 expr act	NPSR antag	Giardia killer	IL2 activator	RXFP1 antagonist	RXFP1 ag
NS(=O)(=O)c1ccc(NNC(=O)c2ccccc2)cc1	0%	-7%	-13	0	1	0%
Cc1cc(-c2nc(-c3ccc(C(C)(C)C)cc3)no2)no1	7.1µM*	-4%	-11	0	-16	0%
O=C(Nc1ccc(OC(F)(F)F)cc1)Nc1cccc([N+](=O)[O-])c1	-58%	?	-1	-1	-74*	-1%
CCCCOC(=O)Nc1ccc(C(C)C)cc1	11µM*	13%[46.1 µM]	-19	-1	-39	1%
Cc1ccc(C2=NCCn3c2c2ccc(C(F)(F)F)cc2[n+]3[O-])cc1	-7%	.	-84*	0	.	0%
COc1cccc(NC(=O)Nc2ccc3nsnc3c2)c1	7.1µM*	-1%[46.1 µM]	-1	-1	16	0%
COc1ccc(NC(=O)c2ccccc2OCC(=O)Nc2ccc(Br)cc2)cc1	-2%	.	.	.	.	.
CC(C)(CNC(=O)c1ccc(Br)o1)N1CCOCC1	-4%	.	26	-2	0	-1%
Cc1ccc(-c2csc(NC(=O)C3CC(=O)N(c4ccc5c(c4)OCCO5)C3)n2)o1 (configuration not stated)	0%	.	-1	.	.	.
Cc1cccc(OCC(=O)N/N=C/c2ccc(N(C)C)cc2)c1	75%	-4%	-13	-1	-102*	-1%
CC(C)(C)c1ccc(-c2nc(C#N)c(NCc3ccncc3)o2)cc1	11µM*	-22%[46.1 µM]	-4	-1	-19	0%
CSc1ccccc1OCc1cc(C(=O)N(C)Cc2nonc2C)no1	11µM*	.	-12	1	-12	6%
Cc1sc2nc(SCC(=O)NCc3ccco3)n(C)c(=O)c2c1C	-6%	-12%[46.1 µM]	2	0	7	4%
Cc1ccc(Nc2ncnc(-n3cccc3)n2)cc1Cl	6.3µM*	14%	-18	1	2	3%
COc1cc2[nH]c(=S)n(CC3CCCO3)c(=O)c2cc1OC (configuration not stated)	-26%	-13%[46.1 µM]	0	0	-94*	0%
CCC(=O)Nc1ccc(C(=O)Nc2cccc(C)n2)cc1	2.5µM*	-11%	-22	-2	1	0%
CC(=O)Nc1cnc(-c2ccccc2C(C)=O)cn1	4%	.	.	1	.	.
O=C(OCc1cc(=O)n2nc(C3CC3)sc2n1)c1ccc(NC(=O)c2ccccc2Cl)cc1	.	.	.	.	-11	2%
Cc1ccc(C(=O)OCC(=O)N(C)c2ccccc2)c(C)c1	12%	.	1	-1	-4	0%
O=c1[nH]sc2cc(Cl)ccc12	.	.	.	.	19	.
CC(Oc1ccccc1)C(=O)N=Nc1c(O)[nH]c2ccc([N+](=O)[O-])cc12 (configuration not stated)	-44%	-38%	8	-3	-84*	1%
O=[N+]([O-])c1cccc(C=NN2CCCCCC2)c1	13µM*	.	-3	-1	-19	.
O=C1C(Cl)=C(NCCc2ccccc2)C(=O)N1CCc1ccccc1	7.9µM*	?	-4	5	7	0%
Cn1c(=O)c2sccc2n2c(CCCC(=O)NCc3ccco3)nnc12	0%	.	26	1	5	14µM*
COc1ccccc1NC(=O)Nc1nc(CC(=O)NCc2ccc(F)cc2)cs1	-65%	.	10	-6	-76*	-2%
SMILES	BRCA1 expr act	NPSR antag	Giardia killer	IL2 activator	RXFP1 antagonist	RXFP1 ag
O=C1C(Cl)=C(NCCCN2CCOCC2)C(=O)N1CCc1ccccc1	2%	-9%[46.1 µM]	3	0	8	1%
O=C(CCCn1c(=S)[nH]c2cc3c(cc2c1=O)OCO3)N1CCN(c2ccccc2F)CC1	-6%	-23%[46.1 µM]	5	2	?	2%
O=C1C(Cl)=C(N2CCN(c3ccccc3[N+](=O)[O-])CC2)C(=O)c2ccccc21	-108%	10µM*	-12	-4	.	2%
CN(C)NC(=O)c1ccsc1NC(=O)c1ccc(S(=O)(=O)N2CCCC2)cc1	0%	-18%	12	-3	-10	0%
Cc1ccc(CN(Cc2ccco2)C(=O)COc2ccc(C(C)C)cc2)cc1	.	.	.	.	-32	0%
COc1ccc(NC(=O)Nc2ccc(F)cc2F)cc1	10µM*	6%	-2	1	2	0%
Clc1ccc(OCc2noc(-c3ccsc3)n2)c(Cl)c1	3.5µM*	12%	15	0	-30	0%
Cc1ccc(N=c2c([N+](=O)[O-])nn(-c3ccccc3)n2O)c(C)c1	-21%	-12%[46.1 µM]	?	-3	-24	-2%
CC(C)OCCCNC(=O)CN1C(=O)COc2ccc(S(=O)(=O)N3CCOCC3)cc21	4%	.	.	.	.	0%
CCOc1ccc(C2c3c(oc4ccc(C)cc4c3=O)C(=O)N2CCCN(C)C)cc1 (configuration not stated)	.	.	.	.	-11	1%
CSCCNC(=O)c1ccc(C(C)(C)C)cc1	7.1µM*	5%[46.1 µM]	-23	0	5	2%
COC(=O)C(Cc1ccc(O)cc1)N1Cc2ccccc2C1=O (configuration not stated)	10µM*	.	-4	-1	4	4%
NC(=O)C1CCN(c2nc(-c3ccc4ccccc4c3)cs2)CC1	13µM*	.	15	0	.	3%
COc1ccc(NC(=O)c2ccco2)cc1NC(=O)c1cccc(C)c1OC	.	.	.	.	-12	2%
Cc1ccc(NC(=O)C2CCN(S(=O)(=O)c3cccs3)CC2)cc1C	-36%	-19%[46.1 µM]	0	-1	5	2%
COc1ccc(-c2nnc(SCC(=O)Nc3cc(OC)ccc3OC)nc2-c2ccc(OC)cc2)cc1	.	.	.	.	-24	-1%
CC(/C=N/NC(=O)c1ccncc1)=C\c1ccc(C(C)C)cc1	8.9µM*	-12%[46.1 µM]	11	2	-9	0%
CCOC(=O)C1=C(CN(CC)Cc2ccccc2)NC(=O)NC1c1ccc(OC(C)C)cc1 (configuration not stated)	-33%	.	.	.	.	5%
O=C(Nc1ccccc1)c1ccc(Br)o1	2%	6%	8	2	.	1%
CCN(CCn1cccn1)C(=O)c1cc(COc2ccc(F)c(F)c2)on1	62%	.	10	-1	-3	3%
C=C1C=C(C(F)(F)F)n2ncc(C(=O)NCc3ccc(F)cc3)c2N1	-10%	.	.	.	.	.
O=S(=O)(O)c1c(NS(=O)(=O)c2ccccc2)ccc2ccccc12	-23%	.	1	.	.	.
CC1CC=CC2C1C(=O)N(Cc1ccccc1)C2c1ccc2ccccc2c1C=Cc1ccccc1 (configuration not stated)	.	.	-29	.	.	.
CCC(/C=C1\Sc2ccc(OC)cc2N1CCO)=C\c1sc2ccc(OC)cc2[n+]1CCO	-74%	10µM*	-1	4	-16	-10%
Cc1nn(C(=O)c2ccc(Cl)cc2)c(C)c1Sc1ccc(Cl)cc1	.	.	.	.	-25	2%
